# About 2,400 (0.69%) of roughly 350,000 compounds were called active. For the sample, actives were picked, then their nearest neighbours and some compounds at random. A number with no mark means an inactive call. Rule as the data show it: active = inhibition above about 41%; inconclusive = no clear call, values can overlap the other calls; inactive = below that.
# Assay: blockers of LMP1-induced NF-kB reporter signal – cell-based, luminescence, single point, primary screen (AID 504558);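 also: 0% = neutral control wells and 100% = reference inhibitor control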
# Conditions: LMP1-induced NF-kappaB luciferase reporter cells, at 12.5 µM, stronger effect = higher value
row,SMILES,inhibition
1,C[C@@H]1CN([C@@H](C)CO)S(=O)(=O)c2ccc(C#Cc3cccc(F)c3)cc2O[C@H]1CN(C)S(=O)(=O)c1cn(C)cn1,5.98%
2,CC1=C(C(=O)Nc2cccc(C(=O)NCC(C)c3ccccc3)c2)SCCO1 (centres undefined),-2.25%
3,O=C(Nc1ccccc1Cl)/C(Cl)=C(\Cl)S(=O)c1ccccc1 (centres undefined),69.1% (active)
4,COc1ccc(Cn2c(=O)oc3ccccc32)cc1,-3.08%
5,COc1cc2nnn(-c3ccncc3)c2cc1OC,-4.43%
6,Oc1ccc(N2CCN(C(=S)NCc3ccccc3)CC2)cc1,50.7% (active)
7,COc1ccc(CN2C(=O)C(CC(=O)NCc3cccc4ccccc34)CC(C(=O)N3CCOCC3)=C2C)cc1 (centres undefined),1.6%
8,CNC(=S)Nc1ccc([N+](=O)[O-])cc1,-10.6%
9,COC(=O)C(C)NC(=O)COc1ccc2ccccc2c1 (centres undefined),-5.65%
10,CNC(=O)c1ccc(CN(C)C(=O)c2cc(C3CC3)nc3c2cnn3C(C)C)cc1,-3.68%
11,C(=N\Nc1ccc2ccccc2n1)/c1ccc2c(c1)OCO2,43.9% (active)
12,COc1ccc(NC(=O)C(NC(C)=O)C(=O)NCc2ccccc2Cl)cc1 (centres undefined),-2.84%
13,Oc1c(Cl)cc(Cl)c(Cl)c1Cc1c(O)c(Cl)cc(Cl)c1Cl,52.3% (active)
14,CC1CC(NC(=S)N(C)C)CC(C)(C)C1 (centres undefined),-2.42%
15,C[C@H]1CN([C@@H](C)CO)C(=O)c2cc(-c3ccccc3F)cnc2O[C@H]1CN(C)C(=O)C1CCOCC1,-4.67%
16,S=C(Nc1cccnc1)Nc1ccccn1,-5.41%
17,O=C(C[C@H]1C[C@H]2c3cc(NS(=O)(=O)c4ccc(F)cc4)ccc3O[C@H]2[C@H](CO)O1)NCc1cc(F)ccc1F,4.21%
18,Cc1ccc(S(=O)(=O)N2C[C@H]3n4c(=O)ccc(=O)n4C[C@H](OC(=O)NC4CCCC4)[C@@]3(O)C2)cc1,0.795%
19,CCOC(=O)c1[nH]c2ccccc2c1N=C(C)N(CC)CC,0.352%
20,O=C(c1ccccc1)N1CCN(C(=O)c2cc3nc(-c4ccccc4)cc(C(F)(F)F)n3n2)CC1,6.54%

row,SMILES,inhibition
1,Cc1ccsc1C(=O)OCC(=O)c1cc(C)n(CC2CCCO2)c1C (centres undefined),63.2% (active)
2,O=C(NCc1nnnn1-c1ccc(Cl)cc1)c1ccc2c(c1)OCO2,-8.64%
3,C[C@@H]1CN([C@H](C)CO)C(=O)CCCn2cc(nn2)CO[C@H]1CN(C)S(C)(=O)=O,1.59%
4,COc1ccc(NC(=O)CN2C(=O)NC(C)(c3ccccc3)C2=O)cn1 (centres undefined),4.57%
5,O=C(C1CC1)N1N=C(c2ccc(Br)cc2)CC1(O)C(F)(F)F (centres undefined),48.3% (active)
6,O=C(OCc1cn([C@@H]2C[C@H](c3ccc(Cl)cc3)N(Cc3cccs3)C[C@H]2O)nn1)c1ccccc1,3.08%
7,COc1cccc(/C=N/NC(=O)c2[nH]nc3c2CCc2ccccc2-3)c1O,69.4% (active)
8,O=C1c2ccccc2-c2ccccc2NC1O (centres undefined),5.68%
9,CCOc1ccc(S(=O)(=O)NCCC(=O)NNC(=O)c2ccc(F)cc2)cc1,-8.7%
10,O=C(Nc1nnc(-c2ccccc2F)s1)c1ccccc1F,-3.53%
11,CCc1nnc(NC(=O)c2ccco2)s1,-0.797%
12,O=C(N/N=C/c1ccccc1O)C1CCCC1,0.696%
13,O=C1CCC(C(=O)OCC(=O)Nc2ccc(OC(F)F)cc2)=NN1,-2.22%
14,COc1ccc(CCNC(=O)CN(c2ccccc2)S(=O)(=O)c2ccccc2)cc1,-10.2%
15,CCCCCCCCCCOC(=O)C[N+](C)(C)CC1CCCCC1O (centres undefined),51% (active)
16,O=C(NN=Cc1ccccc1O)NN=Cc1ccccc1O,33.4%
17,CC(C)CCNC(=O)CC1C(=O)N(Cc2ccccc2)C(C)c2nc3ccccc3n21 (centres undefined),48.7% (active)
18,C/C(=N\NC(=O)c1ccccc1F)c1ccccn1,48.6% (active)
19,Cc1ccc(C2=C/C(=C\c3cccnc3)C(=O)O2)cc1,43.1% (active)
20,Cc1sc2nc(CC(N)=O)[nH]c(=O)c2c1-c1ccccc1,-10.6%

row,SMILES,inhibition
1,COc1ccc(-c2cc3ncccc3cn2)cc1,-15.8%
2,O=C(NCCN1CCOCC1)C1CCN(S(=O)(=O)c2ccccc2)CC1,5.14%
3,N#Cc1ccc(OCC(=O)Nc2nc(-c3ccccn3)cs2)cc1,23.6%
4,O=C(Nc1cc(F)ccc1F)c1ccc2c(=O)n3c(nc2c1)CCC3,-23.7%
5,CC(=O)N1CCCc2cc(S(=O)(=O)CCC(=O)N3CCN(c4ccccc4)CC3)ccc21,-0.617%
6,CCn1c(SCC(=O)N2CCCC2=O)nc2ccccc21,6.54%
7,O=C(COc1ccc(Cl)cc1Cl)N/N=C/c1ccccn1,19.3%
8,Nc1nnn(CC(=O)N/N=C/c2ccc(O)cc2)n1,-8.43%
9,Cc1nc2ccccn2c(=O)c1NC(=O)c1ccc(Br)o1,1.95%
10,N#CCCN(C(=S)Nc1ccc(Cl)c(Cl)c1)C1CCCCC1,-1.92%
11,O=C(Cc1ccc([N+](=O)[O-])cc1)NCCS(=O)(=O)N1CCN(c2ccccc2)CC1,-3.09%
12,O=C1/C(=C\c2ccc([N+](=O)[O-])cc2)CS(=O)(=O)C/C1=C/c1ccc([N+](=O)[O-])cc1,92.5% (active)
13,COc1cc2c(cc1OC)CN(CC(=O)Nc1ccc(F)cc1)CC2,9.89%
14,CSc1nnc2ccc(-c3ccc(C)cc3)nn12,2.32%
15,CNC(=O)c1csc(-c2ccccc2)n1,6.33%
16,COc1cc2ccccc2cc1C(=O)Nc1ccccc1C,-76.9%
17,CN(C)C(CNC(=O)c1cc(Br)c(Br)s1)c1ccco1 (centres undefined),-1.49%
18,COc1cccc(NC(=O)N(C)C[C@@H]2Oc3ncc(Br)cc3C(=O)N([C@@H](C)CO)C[C@H]2C)c1,1.17%
19,CN1CCn2cnc(C(=O)NCC(=O)OC(C)(C)C)c2C1=O,6.74%
